In PubChem BioAssay (NCI) one finds growth inhibition data, which are given here for ten compounds.

About 79,000 compounds went through this panel and 15% of them were active in at least one assay; those are over-represented in the sample as a whole. Values without a mark were called inactive. Activity calls are given as the source filed them. Cut-off read from the data, not from the text of the source: active = growth inhibition above about 70%; inactive = the rest.

Experiment [1] in a line: NCI Yeast Anticancer Drug Screen. Data for the rad50 strain (AID 155).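 Note: 0% = growth of vehicle-only cultures of the same strain.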 The following applies: S. cerevisiae rad50 strain growth inhibition, active compounds read high. The procedure, abridged:
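Inhibition values express reduced yeast growth in compound-treated cultures relative to vehicle-treated controls.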

Experiment [2] can be described thus: NCI Yeast Anticancer Drug Screen. Data for the mec2-1 strain (AID 157). Conditions: S. cerevisiae mec2-1 strain, active compounds read high. In outline: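 Cells of the genetically defined mec2-1 yeast strain are incubated with test compound. Inhibition of growth is calculated against vehicle-treated controls.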
The nature of experiment [3]: NCI Yeast Anticancer Drug Screen. Data for the sgs1 mgt1 strain (AID 161).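 Note: 0% = growth of cultures given vehicle only.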 The following applies: S. cerevisiae sgs1 mgt1 strain, active compounds read high. The procedure, abridged:
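Read-out: growth inhibition vs vehicle controls. Cells: mutant yeast strain deficient in DNA damage repair.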

Experiment [4] in a line: NCI Yeast Anticancer Drug Screen. Data for the cln2 rad14 strain (AID 165).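 Note: 0% = growth equal to vehicle treated cultures.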 Conditions: S. cerevisiae cln2 rad14 strain, active compounds read high. In outline:
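The screen exposed genetically defined yeast (cln2 rad14) to test compounds and scored growth inhibition relative to vehicle-treated controls.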

The nature of experiment [5]: NCI Yeast Anticancer Drug Screen. Data for the bub3 strain (AID 167). Conditions: S. cerevisiae bub3 mutant strain, active compounds read high. In outline: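 Steps: expose the mutant yeast strain to compound; grow alongside vehicle-treated cultures; measure growth; express inhibition against the vehicle cultures.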
Experiment [6] is described as follows: NCI Yeast Anticancer Drug Screen. Data for the mlh1 rad18 strain (AID 175). The following applies: S. cerevisiae mlh1 rad18 strain growth inhibition, active compounds read high. In outline: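 Compound-treated yeast growth, normalised to vehicle controls. Strain bears defined DNA repair mutations.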
Where [7] appears, read: at 5.0 µM (retest, dose inferred, filed as 0.5).
Where [8] appears, read: at 50.0 µM (retest, dose inferred, filed as 5.0).

On to `Cc1ccc2ccc3c(CCN(C)C)cc4c(c3c2c1O)OCO4`, for which the growth inhibition is -1% in experiment [1] (setting [7]); 22% in experiment [1] (setting [8]); 90.8% (active) in experiment [1] (at 50.0 µM); -4% in experiment [2] (setting [7]); 57% in experiment [2] (setting [8]); 67.3% in experiment [2] (at 50.0 µM). The growth inhibition in experiment [3] (setting [7]) is -1%; in experiment [3] (setting [8]), 75% (active); in experiment [3] (at 50.0 µM), 91.2% (active); in experiment [4] (setting [7]) it was -1%; in experiment [4] (setting [8]), 64%; in experiment [4] (at 50.0 µM), 95.2% (active). Moreover, the growth inhibition in experiment [5] (setting [7]) was -2%; in experiment [5] (setting [8]), 86% (active); in experiment [5] (at 50.0 µM) it was 92.5% (active); in experiment [6] (setting [7]), -5%; in experiment [6] (setting [8]), 53%; in experiment [6] (at 50.0 µM), 94.3% (active).
With `O/N=C1/C(=C/c2ccc(Cl)c(Cl)c2)CCCC1C(NO)c1ccc(Cl)c(Cl)c1` (stereo not given), the growth inhibition is 17% in experiment [1] (setting [7]); 96% (active) in experiment [1] (setting [8]); 64% in experiment [1] (at 50.0 µM); -1% in experiment [2] (setting [7]); 98% (active) in experiment [2] (setting [8]); 1.9% in experiment [2] (at 50.0 µM). Moreover, the growth inhibition in experiment [3] (setting [7]) was 2%; in experiment [3] (setting [8]), 96% (active); in experiment [3] (at 50.0 µM) it was 25.2%; in experiment [4] (setting [7]) it was -6%; in experiment [4] (setting [8]) it was 97% (active); in experiment [4] (at 50.0 µM), -14.8%. For the same compound, the growth inhibition was -1% in experiment [5] (setting [7]); 96% (active) in experiment [5] (setting [8]); 21.6% in experiment [5] (at 50.0 µM); 1% in experiment [6] (setting [7]); 97% (active) in experiment [6] (setting [8]); 79% (active) in experiment [6] (at 50.0 µM).
For `c1ccc(Nc2nnc3nc(-c4ccccc4)c(-c4ccccc4)nn23)cc1`, the growth inhibition in experiment [1] (setting [7]) is 12%; in experiment [1] (setting [8]), 60%; in experiment [1] (at 50.0 µM), 65.2%; in experiment [2] (setting [7]) it was 12%; in experiment [2] (setting [8]), 82% (active); in experiment [2] (at 50.0 µM), 55.1%. In addition, the growth inhibition was 19% in experiment [3] (setting [7]); 91% (active) in experiment [3] (setting [8]); 91.5% (active) in experiment [3] (at 50.0 µM); -1% in experiment [4] (setting [7]); 41% in experiment [4] (setting [8]); 33% in experiment [4] (at 50.0 µM). In addition, the growth inhibition was 6% in experiment [5] (setting [7]); 39% in experiment [5] (setting [8]); 36.1% in experiment [5] (at 50.0 µM); 5% in experiment [6] (setting [7]); 84% (active) in experiment [6] (setting [8]); 70.1% (active) in experiment [6] (at 50.0 µM).
Consider `COC(=O)C1C(=O)CC(c2ccccc2)C1c1ccccc1` (stereo not given), for which the growth inhibition is 2% in experiment [1] (setting [7]); -4% in experiment [1] (setting [8]); 6.5% in experiment [1] (at 50.0 µM); 1% in experiment [2] (setting [7]); -3% in experiment [2] (setting [8]); -6.25% in experiment [2] (at 50.0 µM). Further, the growth inhibition is -1% in experiment [3] (setting [7]); -4% in experiment [3] (setting [8]); -7.85% in experiment [3] (at 50.0 µM); 0% in experiment [4] (setting [7]); -5% in experiment [4] (setting [8]); 15.8% in experiment [4] (at 50.0 µM). Moreover, the growth inhibition was 7% in experiment [5] (setting [7]); 10% in experiment [5] (setting [8]); 1.2% in experiment [5] (at 50.0 µM); 0% in experiment [6] (setting [7]); -3% in experiment [6] (setting [8]); -0.75% in experiment [6] (at 50.0 µM).
With `CCOC(=O)/C(=C\c1ccc([N+](=O)[O-])cc1)C(C)=O`, the growth inhibition in experiment [1] (setting [7]) is 46%; in experiment [1] (setting [8]), 99% (active); in experiment [1] (at 50.0 µM), 92.8% (active); in experiment [2] (setting [7]) it was 39%; in experiment [2] (setting [8]) it was 99% (active); in experiment [2] (at 50.0 µM), 94.7% (active). Further, the growth inhibition in experiment [3] (setting [7]) was 25%; in experiment [3] (setting [8]), 98% (active); in experiment [3] (at 50.0 µM), 92.5% (active); in experiment [4] (setting [7]), 17%; in experiment [4] (setting [8]) it was 98% (active); in experiment [4] (at 50.0 µM), 87.1% (active). For the same compound, the growth inhibition is 40% in experiment [5] (setting [7]); 99% (active) in experiment [5] (setting [8]); 92.4% (active) in experiment [5] (at 50.0 µM); 30% in experiment [6] (setting [7]); 99% (active) in experiment [6] (setting [8]); 91.8% (active) in experiment [6] (at 50.0 µM).
On to `Oc1cccc2ccc(/C=C/c3ccccn3)nc12`, for which the growth inhibition in experiment [1] (setting [7]) was 1%; in experiment [1] (setting [8]) it was 98% (active); in experiment [1] (at 50.0 µM), 97.4% (active); in experiment [2] (setting [7]) it was 2%; in experiment [2] (setting [8]) it was 97% (active); in experiment [2] (at 50.0 µM), 97.2% (active). Besides, the growth inhibition in experiment [3] (setting [7]) is -6%; in experiment [3] (setting [8]) it was 98% (active); in experiment [3] (at 50.0 µM) it was 98.2% (active); in experiment [4] (setting [7]) it was -3%; in experiment [4] (setting [8]), 96% (active); in experiment [4] (at 50.0 µM) it was 95% (active). For the same compound, the growth inhibition in experiment [5] (setting [7]) is -2%; in experiment [5] (setting [8]) it was 98% (active); in experiment [5] (at 50.0 µM), 97.1% (active); in experiment [6] (setting [7]) it was 2%; in experiment [6] (setting [8]), 98% (active); in experiment [6] (at 50.0 µM) it was 98.5% (active).
Take `COc1ccc(C(c2c(O)c3ccccc3oc2=O)N2CCOCC2)c(OC)c1` (stereo not given): the growth inhibition was -4% in experiment [1] (setting [7]); 3% in experiment [1] (setting [8]); 33.4% in experiment [1] (at 50.0 µM); -6% in experiment [2] (setting [7]); 19% in experiment [2] (setting [8]); 23.1% in experiment [2] (at 50.0 µM). Moreover, the growth inhibition in experiment [3] (setting [7]) was -4%; in experiment [3] (setting [8]), 4%; in experiment [3] (at 50.0 µM) it was 35.6%; in experiment [4] (setting [7]), 3%; in experiment [4] (setting [8]), -3%; in experiment [4] (at 50.0 µM), 20.3%. Moreover, the growth inhibition is -2% in experiment [5] (setting [7]); 0% in experiment [5] (setting [8]); 69.2% in experiment [5] (at 50.0 µM); -7% in experiment [6] (setting [7]); -3% in experiment [6] (setting [8]); 43.4% in experiment [6] (at 50.0 µM).
As for `CCOC(=O)Nc1ccc(SCC2COC(Cn3ccnc3)(c3ccc(Cl)cc3Cl)O2)cc1` (stereo not given), the growth inhibition in experiment [1] (setting [7]) was 89% (active); in experiment [1] (setting [8]), 91% (active); in experiment [1] (at 50.0 µM), 97% (active); in experiment [2] (setting [7]), 72% (active); in experiment [2] (setting [8]), 93% (active); in experiment [2] (at 50.0 µM), 96.2% (active). The growth inhibition in experiment [3] (setting [7]) was 84% (active); in experiment [3] (setting [8]), 94% (active); in experiment [3] (at 50.0 µM), 49.1%; in experiment [4] (setting [7]), 60%; in experiment [4] (setting [8]) it was 90% (active); in experiment [4] (at 50.0 µM) it was 98% (active). Further, the growth inhibition in experiment [5] (setting [7]) was 91% (active); in experiment [5] (setting [8]), 93% (active); in experiment [5] (at 50.0 µM) it was 94.5% (active); in experiment [6] (setting [7]), 61%; in experiment [6] (setting [8]), 90% (active); in experiment [6] (at 50.0 µM), 95.2% (active).
As for `C[n+]1c(-c2ccc(/C=N\NC(=O)c3cccc(C(=O)N/N=C/c4ccc(-c5cn6ccccc6[n+]5C)cc4)c3)cc2)cn2ccccc21`, the growth inhibition is -14% in experiment [1] (setting [7]); 99% (active) in experiment [1] (setting [8]); 98% (active) in experiment [1] (at 50.0 µM); 27% in experiment [2] (setting [7]); 99% (active) in experiment [2] (setting [8]); 98.5% (active) in experiment [2] (at 50.0 µM). Moreover, the growth inhibition was 0% in experiment [3] (setting [7]); 99% (active) in experiment [3] (setting [8]); 98.2% (active) in experiment [3] (at 50.0 µM); -4% in experiment [4] (setting [7]); 99% (active) in experiment [4] (setting [8]); 97.7% (active) in experiment [4] (at 50.0 µM). In addition, the growth inhibition in experiment [5] (setting [7]) is 15%; in experiment [5] (setting [8]) it was 99% (active); in experiment [5] (at 50.0 µM) it was 98% (active); in experiment [6] (setting [7]), -14%; in experiment [6] (setting [8]), 99% (active); in experiment [6] (at 50.0 µM), 98.5% (active).
As to `CS(=O)(=O)OCCN(CCOS(C)(=O)=O)c1ccc(C=Nc2ccc(-c3cnc(-c4ccc(Cl)cc4)s3)cc2)c(Cl)c1`, the growth inhibition in experiment [1] (setting [7]) was 1%; in experiment [1] (setting [8]) it was 84% (active); in experiment [1] (at 50.0 µM), 90% (active); in experiment [2] (setting [7]) it was -3%; in experiment [2] (setting [8]), 91% (active); in experiment [2] (at 50.0 µM), 95% (active). In addition, the growth inhibition in experiment [3] (setting [7]) is 3%; in experiment [3] (setting [8]), 90% (active); in experiment [3] (at 50.0 µM), 93.8% (active); in experiment [4] (setting [7]) it was -6%; in experiment [4] (setting [8]), 90% (active); in experiment [4] (at 50.0 µM), 90.5% (active). The growth inhibition in experiment [5] (setting [7]) is 3%; in experiment [5] (setting [8]), 92% (active); in experiment [5] (at 50.0 µM) it was 92.3% (active); in experiment [6] (setting [7]) it was 0%; in experiment [6] (setting [8]), 89% (active); in experiment [6] (at 50.0 µM) it was 92.3% (active).
